Source: PubChem BioAssay (National Center for Advancing Translational Sciences (NCATS))
RE007 growth inh: less growth of the S. pombe RE007 Vpr strain. hit rate 0.21% among 360,000. AID 651644. Potency, µM (series often up to 92.2 µM), without a hit: top-dose activity change, negative = less growth, usual class: inhibitors. S. pombe RE007 Vpr strain, BacTiter-Glo ATP luminescence, 24 h; active means well fitted falling curve with a large enough effect; inconclusive means small, poorly fitted or top-dose-only effect; inactive means no such curve, though single readings can be large or run the other way; further: nearly all actives have a fitted effect of over 50% in size
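Fission yeast strain RE007, carrying one chromosomally integrated HIV-1 vpr copy, was seeded at OD 0.01 in PMG+AL medium with 23 nL pinned compound. After 24 h at 30 °C and 99% humidity, viability was read by BacTiter-Glo luminescence.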
Sm TGR block: S. mansoni TGR enzyme inhibition | Q962Y6 | Potency, µM (series often up to 114 µM), for inactives: at the highest dose activity change, negative = inhibition, hits mostly inhibitors | hit rate 3% among 360,000 | purified TGR, DTNB reduction, TNB absorbance 405 nm; further: nearly all actives have a fitted effect of over 60% in size
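TGR 20 nM + NADPH 100 uM (dispensed conc.), cpd preinc 15 min RT; start with NADPH (500 uM addition) then DTNB (15 mM addition). Kinetic TNB absorbance, 405 nm filter. Four-parameter Hill fit across titration.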
AmpC inh no detg: blocks E. coli AmpC beta-lactamase in detergent-free assay; AmpC nitrocefin hydrolysis, absorbance 480 nm, 0.0001% Triton; P00811; Potency, µM (series often up to 57.1 µM), for the others: at the highest dose activity change, negative = inhibition, hits mostly inhibitors; hit rate 0.52% among 330,000;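 further: plate controls were no compound for no effect and no enzyme for full effect; nearly all actives have a fitted effect of over 20% in size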
Target sequence (P00811 whole entry, looked up): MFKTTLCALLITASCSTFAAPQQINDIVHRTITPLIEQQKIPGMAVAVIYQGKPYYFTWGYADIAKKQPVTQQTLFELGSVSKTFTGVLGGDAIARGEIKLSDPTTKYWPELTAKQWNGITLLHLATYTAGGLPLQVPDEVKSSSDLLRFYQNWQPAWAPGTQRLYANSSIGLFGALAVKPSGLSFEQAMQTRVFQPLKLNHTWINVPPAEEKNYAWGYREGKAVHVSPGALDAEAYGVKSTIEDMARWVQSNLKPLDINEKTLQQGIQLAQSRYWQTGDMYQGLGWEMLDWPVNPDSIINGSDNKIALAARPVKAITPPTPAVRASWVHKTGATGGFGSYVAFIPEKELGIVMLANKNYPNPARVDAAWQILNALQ
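20 mM phosphate pH 7.0 + 0.01% (detergent screen) or 0.0001% Triton X-100; 5.3 nM AmpC reagent; cpd preinc 15 min RT; nitrocefin (800 uM stock) to start; A480 q20 s × 4 min; Activity was normalised to no-enzyme and no-compound control wells.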
AMA1-RON2 inh: disrupts binding of P. falciparum AMA1 to RON2; Potency, µM (doses to about 58.2 µM), for the others: top-dose activity change, negative = inhibition, hits mostly inhibitors; AID 720542; AlphaScreen AMA1-biotinylated RON2 peptide binding; hit rate 0.2% among 360,000;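 further: 0% = vehicle wells and -100% = peptide control; nearly all actives have a fitted effect of over 45% in size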
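AMA1 (3D7) with his tag at 25 nM final met compounds first, then biotinylated RON2 peptide at 25 nM; detection used donor plus acceptor beads, 10 µg/mL apiece, read by AlphaScreen after 30 min at room temperature.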
AmpC detergent: AmpC beta-lactamase inhibition with detergent present. P00811. AmpC hydrolysis of nitrocefin, absorbance 480 nm, 0.01% Triton. Potency, µM (series often up to 114 µM), inactives show at the top dose activity change, negative = inhibition, usual class: inhibitors. hit rate 0.041% among 370,000. AID 485294;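 further: 0% = no-compound wells and -100% = no-enzyme wells; nearly all actives have a fitted effect of over 25% in size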
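20 mM phosphate pH 7.0 + 0.01% (detergent screen) or 0.0001% Triton X-100; 5.3 nM AmpC reagent; cpd preinc 15 min RT; nitrocefin (800 uM stock) to start; A480 q20 s × 4 min; Activity was normalised to no-enzyme and no-compound control wells.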
Active calls of the source: *; ? = inconclusive; . = no result shown; [ ] = another dose, or the depositor's remark. A selection: hits, their analogues and other compounds. The true share with any hit is near 3.2%. Unless noted, the call rests on the fitted dose curve; in most records, active means well fitted curve in the direction sought with a large enough effect; inconclusive means small, poorly fitted or top-dose-only effect, or another doubt; inactive means no such curve, though single readings can be large; an effect the other way counts as inactive or inconclusive. Unless noted, on the % scale 0 is the no-effect control and ±100 the full control effect; potency means the concentration at half of the fitted maximal effect.

SMILES | RE007 growth inh | Sm TGR block | AmpC inh no detg | AMA1-RON2 inh | AmpC detergent
COc1ccc(N(C(=O)c2ccco2)S(=O)(=O)c2cccs2)cc1 | 14% | ? | -6% | -18% | -5%
N#Cc1ccccc1N1CCN(C(=O)c2ccc(NC(=O)c3ccc(Br)o3)cc2)CC1 | 2% | 28µM* | -40% | -12% | -1%
CC1CCN(S(=O)(=O)c2ccc(NC(=O)CSc3nnnn3C)cc2)CC1 | -8% | 6% | 0.16µM* | -2% | -5%
O=C(N/N=C/c1ccco1)c1cc(C2CC2)nc2ccccc12 | . | -12% | 28µM* | . | 1%
CCc1nc2ccccc2c(C(=O)OCC(=O)NCc2ccco2)c1C | 27% | 35µM* | -19% | -3% | 6%
Cc1ccc(C(=O)Nc2nnc(S(=O)(=O)N(C)Cc3ccc(F)cc3)s2)cc1 | . | 0% | . | . | 8%
Cc1ccc(S(=O)(=O)Cc2ccc(C(=O)O)o2)cc1 | -22% | 22µM* | -20% | 10% | 2%
CC1(c2ccccc2)CC(c2ccccc2)=Nc2ccccc2N1 (centres undefined) | -8% | ? | -25% | -6% | -6%
Cn1c(C(=O)OCC(=O)NCc2ccco2)cc2sccc21 | 8% | 50µM* | -27% | -5% | -10%
COc1ccc(Cl)cc1NC(=O)c1c(NCc2ccc(C)o2)sc2c1CCC(C)C2 (centres undefined) | . | ? | . | . | -2%
CCOC(=O)c1c(-c2ccc(C)o2)csc1NC(=O)CN1CCOCC1 | -24% | 22µM* | 117% | 16% | 0%
O=C(NN=Cc1ccc(O)c(O)c1)c1ccccc1 | -3% | . | . | 9% | .
CCOC(=O)c1c(-c2ccco2)csc1NC(=O)COC(=O)c1cnc(C)cn1 | 7% | 28µM* | 38% | 9% | -9%
COc1cccc(CN2CCN(Cc3ccc(C)o3)CC2CCO)c1 (centres undefined) | 10% | 35µM* | 5% | -2% | -7%
O=C(N/N=C/c1ccc(OCc2ccc(F)cc2)cc1)c1ccccc1 | 4% | -5% | -22% | -15% | 2%
Cc1cc(C)c([N+](=O)[O-])cc1-c1ccc(/C=N/c2c(-c3ccco3)nc3ccccn23)o1 | -30% | 40µM* | -16% | ? | 1%
CCN(CC)c1cc2c(cc1F)c(=O)c(S(=O)(=O)c1cc(C)ccc1C)cn2Cc1ccccc1 | . | 7% | . | . | 3%
COc1cc(C2c3c(n[nH]c3C)C(=O)N2c2ccc(C)cc2)ccc1O (centres undefined) | 23% | ? | -14% | 1% | -17%
O=C(COc1ccc(Br)cc1)Nc1ccccc1C(=O)NC1CC1 | 18% | -1% | 3.2µM* | 1% | ?
O=C(NCc1ccccc1F)C(=O)NCC(c1ccc2c(c1)OCO2)N1CCOCC1 (centres undefined) | . | -6% | . | . | 0%
O=C(Nc1sc2c(c1C(=O)NC1CCCCC1)CCC2)c1ccco1 | 3% | ? | . | 8% | -2%
COc1ccc(CNC(=O)Cc2c(C)c3cc4c(C)coc4cc3oc2=O)cc1 | . | -3% | . | . | 1%
O=Nc1c(-c2c(O)[nH]c3cc(Br)ccc23)[nH]c2ccccc12 | 8%[18.4 µM] | -12% | 5.6µM* | 10µM* | ?
Cc1sc2c(c1C)c(=O)n(-c1ccc(Cl)cc1)c(=O)n2CC(=O)c1ccccc1 | . | 6% | . | . | 7%
CC(=O)c1c2c3c(cccc3n(C)c1=O)C(=O)c1ccccc1-2 | -2% | 8.9µM* | -18% | -10% | -4%
CSc1nnc(C)c(=O)n1COC(=O)/C=C/c1ccc2c(c1)OCO2 | 12% | 25µM* | 32% | -7% | -1%
COc1cccc(CNc2cc(C)nc3nc(-c4ccc(C)cc4)nn23)c1 | . | ? | . | . | 0%
CCOC(=O)c1c(S(=O)(=O)N2CCCC(C(=O)NCc3ccc(Cl)cc3)C2)c(C)n(C)c1C (centres undefined) | . | -7% | . | . | -6%
COc1cccc(CCc2nnc(CCC(=O)N3CCN(Cc4ccccn4)CC3)o2)c1 | 6% | 11µM* | 76% | 36% | 12%
